The values below come from ChEMBL document CHEMBL4513216, “Probing the Open Global Health Chemical Diversity Library for Multistage-Active Starting Points for Next-Generation Antimalarials” (ACS Infect Dis, 2020).

Each structure is given as a SMILES string. The campaign covered roughly 69,000 compounds. About 8,600 (12%) showed an effect of 50% or more. The sample as a whole holds a higher share of strong results than the screen did.

This assay concerns Plasmodium berghei. Nature of the assay: Screen against P. berghei liver stage (PbLuc), transformed with Luciferase, at 10uM. The assay is classed as functional, HepG2. The note with it: tested at 10 uM.
For the compound `CCNC(=O)Cc1ccc(NC(=O)NC(CC)c2ccncc2)cc1` (stereo not drawn), the INHIBITION turned out to be 4.15%. Turning to `O=c1cccnn1CC1CN(c2ncc(F)cn2)Cc2nccn2C1` (stereo not drawn), the INHIBITION is on record as -3.33%.

Consider `O=C(COc1ccccc1)NCCNC(=O)c1scnc1Cl`, for which the INHIBITION is 23.5%. Then `O=C(Nc1ccc(-n2cccn2)cc1)N1CCOCC(O)C1` (stereo not drawn), with 53.6%; and `Cc1ccccc1C(=O)N1C[C@@H](O)[C@H](N2CCOCC2)C1`, with 33.25%; and `Cc1cc(C(F)(F)F)nc(CNc2cc(C)nc3cc(C)nn23)n1`, with 43.2%. `CNc1nc(CNC(=O)Nc2ccc(OC)cc2C)cs1`: the INHIBITION turned out to be 21.5%.

As to `CNC(=O)c1cccnc1Oc1ccccc1`, the INHIBITION is listed as 9.89%. For `Cc1nc(C)c2c(n1)CCN(Cc1nccn1C)CC2`, the INHIBITION is given as 45.7%. Take `COc1cccc(OCCNS(C)(=O)=O)c1`: the INHIBITION is reported as -0.614%. As to `OCCC1CN(c2nc(-c3ccncc3)nc3c2CCNCC3)CCO1` (stereo not drawn), the INHIBITION is listed as 11.8%. Then `Cc1nc(CN2CCOCC3(CCN(c4cnccn4)CC3)C2)cs1`, with -11.6%. Consider `FCCOc1cccc(NCc2c[nH]nc2-c2cccnc2)c1`, for which the INHIBITION is 34.6%. On to `CC(C)(C)n1nc(C2CC2)cc1C(=O)NC1CCN(CC(N)=O)CC1`, for which the INHIBITION is given as 56%. As for `CCCN1CCC=C(C2c3nc[nH]c3CCN2C(=O)c2ccco2)C1` (stereo not drawn), the INHIBITION worked out at 25.1%. Consider `O=C(c1cccc(F)c1)N1CC[C@@H]2CN(c3ncccn3)CCO[C@@H]2C1`, for which the INHIBITION is reported as 48.6%. With `COCC(NC1CCSCC1)c1ccnn1C` (stereo not drawn), the INHIBITION was 47.6%. Consider `COCCN1C(=O)C[C@H]2[C@H]1CCN2Cc1ccc(OC)cc1`, for which the INHIBITION worked out at 16.5%. On to `Cc1c(C(=O)N2CCS(=O)(=O)CC2)nnn1-c1ccc2ncccc2c1`, for which the INHIBITION is 46.6%. In the case of `COc1cccc(-c2n[nH]cc2CNC2CCN(C3CC3)CC2)c1`, the INHIBITION is reported as 3.46%. As for `Cc1cc(C2CCCN(CC(=O)N3CCCc4ccccc43)C2)n[nH]1` (stereo not drawn), the INHIBITION is 19.9%. As to `Cn1c2ccc(F)cc2c2ncn(CCN3CCOCC3)c(=O)c21`, the INHIBITION was 45%. Regarding `CCc1c(C)nc2n(c1=O)CC(C(=O)Nc1sccc1C(=O)OC)CS2` (stereo not drawn), the INHIBITION came out at -7.25%. Regarding `Cc1ccc(C(=O)N2CCCC(n3cncn3)C2)o1` (stereo not drawn), the INHIBITION came to 60.1%. Turning to `O=c1c(Cc2ccc(Cl)cc2Cl)c(O)ccn1CC1CC1`, the INHIBITION is 86.6%. For the compound `O=C1CNc2ncnc(Nc3cccc(Cn4cccn4)c3)c2N1`, the INHIBITION was 46.1%. In the case of `CCN1C(=O)CC[C@@H]2[C@H]1CCN2S(=O)(=O)Cc1ccc(C)cc1`, the INHIBITION is 45.2%.

Take `O=C(c1ccc[nH]1)N1CCc2c(cccc2S(=O)(=O)N2CCOCC2)C1`: the INHIBITION is recorded as 22.2%. As for `CC(=O)NC[C@]1(O)CCN(C(=O)c2ccc3c(c2)CCC3)C[C@H]1O`, the INHIBITION came to 14.5%. As to `Cc1ccccc1-c1cncc(C2CCN(C)CC2)n1`, the INHIBITION came out at 38.1%. As to `CCCOc1cc(C)ccc1NC(=O)N(C)Cc1cnn(C)c1`, the INHIBITION amounted to 38.5%. Turning to `Cc1nc2sccn2c1C(=O)N1CCn2nc(C(=O)NC3CC3)cc2C1`, the INHIBITION is listed as 25.5%. As to `Cc1cc(N2CCCC2)nc(CNS(=O)(=O)Cc2ccccc2)n1`, the INHIBITION is 81%.

As for `CCCOc1cc(C)ccc1NC(=O)NCCNC(C)=O`, the INHIBITION came out at 1.06%. `Cc1ccccc1CC1(C(=O)O)CCCN(c2ncnc3[nH]ccc23)C1` (stereo not drawn): the INHIBITION is on record as 25.5%. Turning to `Cc1ncc(CN(C)Cc2nc3cc(Cl)ccc3n2C)s1`, the INHIBITION was 74%. In the case of `COCC(=O)NC(C)Cc1cccc(OC)c1` (stereo not drawn), the INHIBITION turned out to be 15.5%. For `Cn1nccc1-c1nnn2c1COCC(CNCC1CC1)C2` (stereo not drawn), the INHIBITION is listed as 45.7%.

Regarding `CC(C)CC(=O)N1CC(=O)c2sc(Nc3ccc(F)cc3F)nc2C1`, the INHIBITION turned out to be 63.4%. As to `CNC(=O)C1CCN(CC(=O)Nc2cc(C(C)C)no2)CC1`, the INHIBITION amounted to 53%. For the compound `COCCCNC(=O)c1cc(C(C)C)nc(N2CCCCCC2)n1`, the INHIBITION is 37.5%. As for `O=C(CCN1CCCC(CO)(CC2CC2)C1)NC1CCCCC1` (stereo not drawn), the INHIBITION is recorded as 34.5%. Consider `c1ccc(Cc2cncc(C3CCCN3C3CCOCC3)n2)cc1` (stereo not drawn), for which the INHIBITION turned out to be 10.175%. Turning to `O=C(NCc1cnc2n1CCN(Cc1ccoc1)C2)c1ccno1`, the INHIBITION is 63.8%. In the case of `O=C1CNc2ncnc(N3CCN(c4ccccc4F)CC3)c2N1` it was 59%; in that of `Cc1ccc(NC2(C(=O)NCCCN)CCCC2)cc1`, 53.2%; in that of `COc1ccc(-n2nc(C(C)=O)c(C(C)=O)c2C)cc1Cl`, -7.27%. For `OCC1N(Cc2ccco2)C2CCC1(O)CC2` (stereo not drawn), the INHIBITION stood at 32.8%. Regarding `Cc1ccc(CN2CCCn3nnc(COCC4CC4)c3C2)s1`, the INHIBITION is 23.3%. `COc1ccccc1CNC(=O)CS(=O)(=O)Cc1ccccc1`: the INHIBITION is 29.8%. Consider `O=C(Nc1cc(-c2ccccc2)on1)N1CCN(CCO)CC1`, for which the INHIBITION was determined as 43.9%. With `Cc1ccsc1C(O)CNS(=O)(=O)Cc1ccc(F)cc1` (stereo not drawn), the INHIBITION came out at 9.96%. In the case of `COCCN1CC2(CCCN(Cc3cc(=O)c(OC)co3)C2)CCC1=O` (stereo not drawn), the INHIBITION is listed as 23.9%.
